In the library only some 4.1% were active in any assay of this set; here they are far more common.
ssDAF-12 act: activators of S. stercoralis DAF-12 nuclear receptor; HEK293 ssDAF-12/GRIP1 lit1-tk-luc reporter, luminescence; % of 3 µM dafachronic acid response; activation, % at 6.8 µM; actives 1% (n = 370,000);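 active = activation above the mean over all tested compounds plus 3 SD, cut at about 0.9% in these data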
hcDAF-12 act: activates DAF-12 receptor from parasite H. contortus | AID 652067 | activation, % at 6.8 µM | HEK293 hcDAF-12 lit1-tk-luc reporter, luminescence; 0% DMSO, 100% Δ7-dafachronic acid | actives 1.4% (n = 370,000);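 active = activation above the mean of all tested compounds plus 3 SD, cut at about 5.5% in these data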
DAX1 inh-1: inhibits human nuclear receptor DAX1; actives 0.99% (n = 340,000); P51843; AID 504766; HEK293 Gal4-DAX1 luciferase reporter, luminescence; inhibition, % at 6.75 µM;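 active = inhibition above the mean over all tested compounds plus 3 SD, cut at about 4.2% in these data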;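 note: inhibition shows as a rise in luminescence from relieved DAX1 repression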
Target sequence (P51843 207-470 limits assumed): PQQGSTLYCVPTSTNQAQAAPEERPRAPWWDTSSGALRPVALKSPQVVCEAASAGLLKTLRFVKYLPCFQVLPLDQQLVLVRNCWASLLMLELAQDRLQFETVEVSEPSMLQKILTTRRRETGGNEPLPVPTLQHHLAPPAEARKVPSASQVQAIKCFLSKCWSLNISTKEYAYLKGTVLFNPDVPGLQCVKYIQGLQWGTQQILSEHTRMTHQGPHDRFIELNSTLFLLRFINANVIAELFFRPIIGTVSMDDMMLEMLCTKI
DAX1 inh-2: blocks DAX1 repression of SF-1 activated StAR promoter | HEK293T StAR-luciferase reporter, SF-1/DAX-1 repression relief | inhibition, % at 6.8 µM | actives 1.1% (n = 370,000);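 active = inhibition above the mean over all tested compounds plus 3 SD, cut at about 3.6% in these data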;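 note: higher inhibition means more luminescence from relief of DAX-1 repression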
hgDAF12 agonist: agonists of H. glycines DAF-12 nuclear receptor; activation, % at 6.8 µM; actives 1.8% (n = 370,000); HEK293 GAL4-hgDAF12 UAS-luciferase reporter, agonist luminescence; normalized to butyrate control;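 active = activation above a cutoff set at the mean of all screened compounds plus 3 SD, cut at about 10% in these data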
DAX1 inh confirm: confirmation of human DAX1 (NR0B1) inhibitors. shares compounds with DAX1 inh-2. HEK293T StAR-promoter luciferase reporter, SF-1/DAX-1 repression. inhibition, % at 6.8 µM. actives 87% (n = 2,400);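 active = inhibition above the average of every tested compound plus 3 SD, cut at about 3.8% in these data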;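 note: active compounds raise luminescence by relieving repression of the StAR reporter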
Target sequence (P51843 whole entry, looked up): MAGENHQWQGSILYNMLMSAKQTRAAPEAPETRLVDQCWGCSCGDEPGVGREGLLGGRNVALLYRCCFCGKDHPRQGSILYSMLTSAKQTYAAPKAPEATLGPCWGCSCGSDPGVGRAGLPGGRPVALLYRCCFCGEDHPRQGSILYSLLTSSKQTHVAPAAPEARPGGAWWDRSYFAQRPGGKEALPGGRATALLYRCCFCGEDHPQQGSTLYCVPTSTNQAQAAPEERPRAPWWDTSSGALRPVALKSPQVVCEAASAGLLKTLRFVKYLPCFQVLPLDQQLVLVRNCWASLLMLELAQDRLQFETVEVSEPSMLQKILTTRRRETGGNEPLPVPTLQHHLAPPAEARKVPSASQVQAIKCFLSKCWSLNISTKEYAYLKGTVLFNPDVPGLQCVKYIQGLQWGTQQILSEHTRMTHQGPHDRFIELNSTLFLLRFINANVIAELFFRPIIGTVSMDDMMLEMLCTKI
SF1 AF2mut Luc: counter-screen for DAX1 inhibitors: nonselective inhibitors with SF-1 AF2 mutant; shares compounds with DAX1 inh-2; HEK293 StAR-luciferase, luminescence; inhibition, % at 6.8 µM; actives 78% (n = 2,400); AID 652136;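 active = inhibition above the mean of all tested compounds plus 3 SD, cut at about 3% in these data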
LXR ag: activates human LXR-beta, counter-screen for hcDAF-12 agonists; activation, % at 6.8 µM; AID 743027; HEK293 Gal4-LXR tk-luc reporter, luminescence, 24 h; normalized: DMSO 0%, positive control 100%; 3,400 tested, under 10 active; shares compounds with hcDAF-12 act;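 active = mean percent activation of the reporter above a cutoff set as the average over tested compounds plus their standard deviation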
hcDAF12 ag: confirmation of H. contortus DAF-12 agonists; actives 61% (n = 3,400); shares compounds with hcDAF-12 act; activation, % at 6.8 µM; HEK293 hcDAF-12 lit1-tk-luc reporter, luminescence; % of Δ7-dafachronic acid response;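 active = mean activation across triplicate tests above the threshold derived from the earlier primary screen, cut at about 5.5% in these data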
Each line names hits and unclear results; the compound was inactive in the other large screens (follow-up assays come after a bar, where shown).

Cc1nc(-c2ccc(NC(=O)c3ccccc3)cc2)cs1	ssDAF-12 act 1.2, hcDAF-12 act 6.7, DAX1 inh-2 4.5, hgDAF12 agonist 12 | LXR ag inactive | hcDAF12 ag 8.0
CC(C)[C@H](NC(=O)OC(C)(C)C)C(=O)N1CCC(Oc2cccnc2)CC1	none (no result: DAX1 inh-1)
CCN1CCCC1CNC(=O)c1cc2ccc(OC)cc2[nH]1 (configuration not stated)	hcDAF-12 act 6.6 | LXR ag inactive | hcDAF12 ag inactive
Cc1ccc(N=Nc2cc(C)ccc2N)cc1	ssDAF-12 act 2.8, hcDAF-12 act 19.6, DAX1 inh-2 4.7, hgDAF12 agonist 17.2 | DAX1 inh confirm 17.7 | SF1 AF2mut Luc 8.1 | LXR ag inactive | hcDAF12 ag 22.2
Cc1ccc(Nc2ncc3c(n2)CC(C)CC3=O)c(C)c1 (configuration not stated)	hcDAF-12 act 7.1 | LXR ag inactive | hcDAF12 ag inactive
CN=C1S/C(=C\c2cc(C)n(-c3ccccc3F)c2C)C(=O)N1C	none
CC(=O)c1cc(-c2cc(C(F)(F)F)cc(C(F)(F)F)c2)c(=O)n2c1CCC2	none (no result: DAX1 inh-1)
COc1ccc(-c2ccnc3ncnn23)cc1	none
CN(C(=O)c1ccco1)c1nc2c(s1)CCCC2	ssDAF-12 act 1.6, hcDAF-12 act 8.6, DAX1 inh-2 5.1, hgDAF12 agonist 12 | DAX1 inh confirm 16 | SF1 AF2mut Luc 6.4 | LXR ag inactive | hcDAF12 ag 8.3
O=C(Nc1ncccc1O)c1ccc2ccccc2c1	hcDAF-12 act 9.9, DAX1 inh-2 10.2, hgDAF12 agonist 12.5 | DAX1 inh confirm 14.0 | SF1 AF2mut Luc 7.4 | LXR ag inactive | hcDAF12 ag 6.9
COc1ccc(CCNC(=O)c2cc3ccccn3n2)cc1	none (no result: DAX1 inh-1)
CN1C2=N[C@H](c3cccc(C(F)(F)F)c3)CC(=O)N2/C(=C\c2ccccc2)[C@H]1c1ccccc1	none (no result: DAX1 inh-1, DAX1 inh-2)
COC(=O)/C(=C/c1c[nH]c2ccccc12)[N+](=O)[O-]	none
O=C(Nc1ccccn1)c1sc2cccc(F)c2c1Cl	ssDAF-12 act 1.1, hcDAF-12 act 14, DAX1 inh-2 8.4, hgDAF12 agonist 19 | DAX1 inh confirm 8.5 | SF1 AF2mut Luc inactive | LXR ag inactive | hcDAF12 ag 18
COc1ccc(C(NC(=O)C2CCN(Cc3ccc(Oc4ccccc4)cc3)CC2)c2ccccc2C)cn1 (configuration not stated)	none (no result: DAX1 inh-1)
O=C(Nc1ccc2c(c1)OCCO2)c1ccccc1Cl	hcDAF-12 act 7.2, DAX1 inh-2 9.0, hgDAF12 agonist 11.7 | DAX1 inh confirm 16.0 | SF1 AF2mut Luc 9.4 | LXR ag inactive | hcDAF12 ag 8.1
Cc1ccc(S(=O)(=O)N(CCc2ccccc2)CC(=O)N2CCOCC2)cc1	none (no result: DAX1 inh-1)
COCCn1c(C)cc(C(=O)COC(=O)c2cccnc2SC)c1C	hcDAF-12 act 7.7, DAX1 inh-2 5.8 | DAX1 inh confirm 15.5 | SF1 AF2mut Luc 5.6 | LXR ag inactive | hcDAF12 ag 9.4
O=C(CSc1nc2scc(-c3ccccc3)c2c(=O)[nH]1)NC1CCCCC1	none (no result: DAX1 inh-1)
Clc1ccc([C@H]2OC[C@@]3(CNC4CCCCC4)CS[C@H](c4ccc(Cl)cc4)N23)cc1	none (no result: DAX1 inh-1)
C(=Cc1nc2ccccc2o1)c1ccc2c(c1)OCO2	hcDAF-12 act 8.1, DAX1 inh-2 13, hgDAF12 agonist 14 | DAX1 inh confirm 6.3 | SF1 AF2mut Luc inactive | LXR ag inactive | hcDAF12 ag 8.9
CCC(=O)c1ccc(/C=C/c2nc3ccccc3n2C)o1	ssDAF-12 act 1.4, hcDAF-12 act 6.9, DAX1 inh-2 4.7, hgDAF12 agonist 24.9 | DAX1 inh confirm 8.8 | SF1 AF2mut Luc 5.4 | LXR ag inactive | hcDAF12 ag 6.7
Cc1ccc(/C=N/Nc2nc3ccccc3s2)o1	ssDAF-12 act 2.8, hcDAF-12 act 21.3, DAX1 inh-2 6.2, hgDAF12 agonist 12.8 | DAX1 inh confirm 15.8 | SF1 AF2mut Luc 9.1 | LXR ag inactive | hcDAF12 ag 20.5
N#Cc1ccc(/C=C(\C(=O)C(=O)O)c2ccc3ccccc3n2)cc1	ssDAF-12 act 1.2, hcDAF-12 act 10, DAX1 inh-1 6.0, DAX1 inh-2 6.8, hgDAF12 agonist 15 | DAX1 inh confirm 8.2 | SF1 AF2mut Luc 4.4 | LXR ag inactive | hcDAF12 ag 8.9
CNc1cnn(-c2ccc(C)cc2)c(=O)c1Sc1ccc(C)cc1	none
CCOC(=O)Cn1cc(CN2CCS(=O)(=O)N(Cc3ccc(F)cc3)C(C(=O)OC)C2)nn1 (configuration not stated)	none (no result: DAX1 inh-1)
CCN(C(=O)CN(C1=NC2CS(=O)(=O)CC2S1)c1ccc(OC)cc1)c1cccc(C)c1 (configuration not stated)	none (no result: DAX1 inh-1)
N#CCSc1ccc2nc(-c3ccccc3)cn2n1	ssDAF-12 act 1.0, hcDAF-12 act 7.5, DAX1 inh-2 7.1 | DAX1 inh confirm 5.8 | SF1 AF2mut Luc 4.7 | LXR ag inactive | hcDAF12 ag 8.1
CC1Cc2ccccc2N1CC(=O)Nc1cc(S(=O)(=O)N2CCOCC2)ccc1Cl (configuration not stated)	none
Clc1ccc(-c2nc3n(n2)Cc2ccccc2-3)cc1	ssDAF-12 act 3.5, hcDAF-12 act 17, DAX1 inh-2 5.1, hgDAF12 agonist 17 | DAX1 inh confirm 13 | SF1 AF2mut Luc 5.5 | LXR ag inactive | hcDAF12 ag 24
CCn1cc(C(=O)N2CCN(Cc3ccc(C)cc3)CC2)c(=O)c2ccc(C)nc21	none (no result: DAX1 inh-1)
O=C(O)c1ccc(N=NNc2cccc([N+](=O)[O-])c2)cc1	hcDAF-12 act 6.7, DAX1 inh-2 5.1 | DAX1 inh confirm 14 | SF1 AF2mut Luc 8.0 | LXR ag inactive | hcDAF12 ag inactive
Cc1ccc(C(=O)NCC(=O)NC2CCC(C)CC2)s1 (configuration not stated)	none
Cc1cccc(/C=N/Nc2nncc3ccccc23)c1	hcDAF-12 act 12.5, DAX1 inh-2 14.3, hgDAF12 agonist 17.9 | DAX1 inh confirm 12.0 | SF1 AF2mut Luc 4.9 | LXR ag inactive | hcDAF12 ag 11.6
Cc1ccccc1N(CC(=O)N/N=C/c1ccc(Cl)cc1)C(=O)c1ccccc1	none

Assay outcomes deposited in PubChem BioAssay by The Scripps Research Institute Molecular Screening Center.
